From PubChem
GLP1R ag – agonists of human GLP-1 receptor; P43220; HEK293 GLP-1R CRE-luciferase, luminescence, 4-6 h; cells express a hypersensitive GLP-1R form; Potency, µM (doses to about 45.6 µM), most hits filed as activators; 380,000 tested, 0.007% active
Target sequence (P43220 whole entry, looked up): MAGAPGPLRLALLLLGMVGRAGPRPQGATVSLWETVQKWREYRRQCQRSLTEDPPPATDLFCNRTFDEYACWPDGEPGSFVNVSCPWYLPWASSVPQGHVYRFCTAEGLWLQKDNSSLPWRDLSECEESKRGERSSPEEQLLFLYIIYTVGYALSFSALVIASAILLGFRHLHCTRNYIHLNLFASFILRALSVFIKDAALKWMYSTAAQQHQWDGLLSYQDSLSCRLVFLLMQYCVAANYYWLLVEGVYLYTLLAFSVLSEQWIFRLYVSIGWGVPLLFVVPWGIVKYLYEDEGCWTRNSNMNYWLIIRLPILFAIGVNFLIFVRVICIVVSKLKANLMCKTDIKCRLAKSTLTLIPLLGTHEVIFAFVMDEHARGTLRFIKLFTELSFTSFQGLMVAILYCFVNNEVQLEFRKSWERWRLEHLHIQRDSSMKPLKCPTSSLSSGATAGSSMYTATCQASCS
GLP1R cytotox – cytotoxic in the GLP-1 receptor inverse agonist counter-screen; Potency, µM (top dose mostly 38.3 µM), hits mostly inhibitors; 410,000 tested, 0.13% active; HEK293 cAMP-luciferase reporter cells, luminescence, 24 h;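 also: loss of luciferase light is scored as toxicity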
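Cells in DMEM/10% Nu serum/1% pen-strep, 1536-well format. Pre-incubated 12 h, dosed with 23 nL compound, incubated a further 24 h. Luciferase detection, 12 min at room temp, luminescence.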
GLP-1R inv ag – inverse agonists of human GLP-1 receptor; AID 624417; Potency, µM (doses to about 38.3 µM), actives largely listed as inhibitors; HEK293 GLP-1R CRE-luciferase, luminescence, 24 h; GLP-1R form is constitutively active; 410,000 tested, 1.6% active; P43220; also: nearly all actives have a fitted effect of over 55% in size
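Luminescence readout: a drop in cAMP-driven luciferase signal flags inverse agonism at a constitutively active GLP-1R stably expressed in HEK293. Compound exposure lasted 24 hr at 37 deg C, 5% CO2.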
ClpP mod – qHTS Assay for Activators of ClpP. AID 651965, 2013. purified B. subtilis ClpP, FRET peptide cleavage, 20 min. 340,000 tested, 1.9% active. Potency, µM (highest dose often 57.5 µM); active = well fitted falling curve with a large enough effect; inconclusive = small, poorly fitted or top-dose-only effect; inactive = no such curve, though single readings can be large or run the other way; also: the source files actives as falling curves though it sought activators and does not explain the sign; nearly all actives have a fitted effect of over 65% in size
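ClpP 10 microg/mL final, pH 8 Tris/KCl buffer with BSA, glycerol, Tween-20; compound pinned in; FRET-FV substrate; RT 20 min; Ex320/Em430; ΔFRET vs ADEP 5.8 microM, DMSO, no enzyme.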
Numbers stand for hits; - = inactive; ? = inconclusive; . = no result given; ! = not confirmed by another sample; [ ] = dose if it differs, or a comment. Most compounds without a hit are left out; they make up all but 3.2% or so of the library. Unless noted, calls follow the shape of the dose curve; as a rule, active = well fitted curve in the direction sought with a large enough effect; inconclusive = small, poorly fitted or top-dose-only effect, or another doubt; inactive = no such curve, though single readings can be large; an effect the other way counts as inactive or inconclusive.

SMILES | GLP1R ag | GLP1R cytotox | GLP-1R inv ag | ClpP mod
COc1ccc(-c2cc3ccc(O)c(CN4CCN(CCO)CC4)c3oc2=O)cc1OC | . | - | - | -
CC(C)OCCCNc1ncnc2c1[nH]c1ccccc12 | - | - | - | 17.8µM
COc1ccc(CC(=O)NCCc2csc(-c3ccc(C(F)(F)F)cc3)n2)cc1 | - | - | - | -
N/C(=N\S(=O)(=O)c1cc(C(F)(F)F)cc(C(F)(F)F)c1)c1ccc(Cl)cc1 | - | ? | 2.5µM | -
COc1ccccc1NC(=O)c1ccc2[nH]c(C)cc(=O)c2c1 | . | - | - | -
COc1cccc(NC(=O)n2nc(N)cc2-c2ccc(Cl)cc2)c1 | - | ? | 10µM | -
COc1cc(/C=N/NS(=O)(=O)c2ccc3ccccc3c2)ccc1OCc1ccc(C(=O)O)cc1 | - | - | 2.5µM | .
O=S(=O)(c1cccs1)N1CN(Cc2ccco2)c2nc3ccccc3nc21 | - | - | 1.8µM | .
Oc1ccc(Nc2nc(N3CCCC3)c3ccccc3n2)cc1 | - | - | ? | -
CC(C)N(C(=O)COC(=O)c1cc(Cl)cc(Cl)c1N)C(C)C | - | - | ? | 15.8µM
COC(=O)[C@]1(Cc2ccccc2)N[C@H](c2ccc(-c3cccc(Cl)c3)c(OC)c2)[C@@H]2C(=O)N(C)C(=O)[C@@H]21 | - | - | 3.16µM | -
Cc1cc(SCC(=O)OC/C(O)=C(\C#N)c2nc3ccccc3[nH]2)c(C)cc1Br | - | ? | ? | -
COc1ccc(N2CC(NC(=O)c3cccs3)CC2=O)cc1 (centres undefined) | . | - | - | -
COc1cc2nc(N3CCCCC3)nc(NC3CCN(C)CC3)c2cc1OC | . | . | . | -
Cc1cccc(NC(=O)CSc2nccn2-c2cccc(Cl)c2)c1C | . | - | - | -
CN(C)c1ccc(C(CNS(=O)(=O)c2ccc(F)cc2)N2CCCC2)cc1 (centres undefined) | . | - | - | -
CCOc1ccccc1C(=O)Nc1cc(Cl)ccc1O | - | ? | 7.1µM | -
O=C(CNc1cccc(S(=O)(=O)N2CCCC2)c1)Nc1ccc(C(F)(F)F)cc1 | - | - | 10µM | -
CCOC(=O)C1=C(C)N=c2s/c(=C/c3ccco3)c(=O)n2C1c1cccc(OC)c1 (centres undefined) | - | - | 11µM | -
O=C(CSCc1cnn(-c2ccccc2)c1-n1cccc1)NCc1ccccc1F | . | - | 13µM | -
Cc1cc(C)n2c(Nc3c(C)cccc3C)c(-c3ccsc3)nc2n1 | - | - | - | -
CCN1C(=O)/C(=C/c2nc3ccccc3c(=O)n2-c2ccccc2)c2ccccc21 | - | - | 2µM | -
COc1cc(Cl)c(C)cc1NC(=O)CCc1c(C)nc2c3cccnc3nn2c1C | . | - | - | 25µM
Clc1ccc(-c2nnc(NC3=NCCCCC3)o2)cc1 | - | - | 4.47µM | -
COc1ccc(-c2nn3c(-c4cc(C)[nH]n4)nnc3s2)cc1 | . | . | . | -
SMILES | GLP1R ag | GLP1R cytotox | GLP-1R inv ag | ClpP mod
CCO[C@@H]1OC(C(=O)N2CCCCCCC2)=C[C@H](c2ccc(C(F)(F)F)cc2)[C@H]1CCCO | - | - | 10µM | -
CCn1ccnc1CN(C)Cc1cn[nH]c1-c1ccc(OC)c(F)c1 | - | - | 10µM | .
Cc1cc(C)cc(N(C(=O)c2nsc(Cl)c2Cl)C(C(=O)NC2CCCC2)c2ccc(O)cc2)c1 (centres undefined) | - | ? | 4µM | -
COc1ccc(C2c3ccc4ccccc4c3Oc3ncn(CCO)c(=N)c32)cc1 (centres undefined) | - | - | ? | -
CC(NC(CCc1ccccc1)C(=O)O)C(=O)N1CCCC1C(=O)O (centres undefined) | - | . | . | .
CN(C(=O)CSc1nnc(-c2ccccc2F)o1)C1CCCCC1 | . | - | - | -
CCc1cccc(CC)c1N(COC)C(=O)Cn1cnc2ccccc21 | - | - | ? | .
COc1ccc(N2CCN(c3csc4ccc(Cl)cc4c3=O)CC2)cc1 | . | - | - | -
O=C1Nc2ccccc2/C1=C/C(=O)c1cccs1 | - | ? | ? | 32µM
COC(=O)c1cc2oc3ccccc3c2n1Cc1ccccn1 | - | - | 4.5µM | ?
COc1ccc(C(O)(c2ccccc2OC)C(CN2CCOCC2)c2ccccc2)cc1 (centres undefined) | - | - | 10µM | .
COc1cccc(/C=N/NC(=O)C(C)n2nc(C)c([N+](=O)[O-])c2C)c1O (centres undefined) | - | ? | 1.8µM | -
CC(=O)N1CCCc2cc(S(=O)(=O)N3CCCC(C(=O)Nc4cc(Cl)ccc4C)C3)ccc21 (centres undefined) | . | - | - | -
COc1ccc(CCNC(=O)Cn2c(-c3cccs3)cc3cc(F)ccc32)cc1OC | - | - | - | -
